Screening data (PubChem)
Rows were chosen to be rich in hits. Some 11% of all compounds tested hit in one or more screens of this group.
G9a block: G9a (human) methyltransferase inhibition | Q96KQ7 | G9a H3K9 monomethylation, AlphaScreen, 2 h | Potency, µM (top dose mostly 102 µM), inactives show at the top dose activity, negative = inhibition, usual class: inhibitors | 8.8% of 350,000 active | AID 504332; further: on the % scale 0 is the no-effect control and ±100 the full control effect; nearly all actives have a fitted effect of over 75% in size
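Using a bead-based AlphaScreen, monomethylated H3K9 product from 2 h room-temperature reactions (G9a 20 nM, peptide 500 nM, SAM 20 uM) was detected with 0.5 ug/mL rabbit anti-H3K9me1 antibody.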
BAZ2B block: blocks human BAZ2B; Potency, µM (top dose mostly 114 µM), inactives show at the highest dose activity change, negative = inhibition, hits mostly inhibitors; Q9UIF8; AID 504333; 4.4% of 360,000 active; AlphaScreen BAZ2B-H3K14Ac peptide displacement; further: on the % scale 0 is the no-effect control and ±100 the full control effect; nearly all actives have a fitted effect of over 60% in size
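Compounds, titrated to a top concentration of 110 uM, were incubated 30 min at room temperature with preformed BAZ2B/acetyl-K14 H3 peptide complex (50 nM each). Proximity signal was measured by AlphaScreen after 20 min with beads.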
HP1b chromo inh: inhibitors of HP1-beta chromodomain binding to methylated histone tails; P83916; AlphaScreen HP1-beta / biotin-H3K9me3 peptide binding; Potency, µM (top dose mostly 114 µM), for the others: top-dose activity change, negative = inhibition, usual class: inhibitors; 0.56% of 390,000 active; AID 540317; further: nearly all actives have a fitted effect of over 70% in size
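Compound inhibition of the preformed complex between 50 nM HP1-beta and 50 nM biotinylated H3K9me3 peptide was read by AlphaScreen. Buffer was PBS pH 7.4 with 0.01% Tween-20. Incubations ran 30 min at room temperature, with 10 ug/mL donor/acceptor beads.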
L3MBTL1 block: blocks human L3MBTL1; AID 485360; Q9Y468; 0.66% of 230,000 active; AlphaScreen L3MBTL1–H3K9me1 peptide binding; Potency, µM (highest dose often 57.1 µM), inactives show at the top dose activity, negative = inhibition, actives largely listed as inhibitors; further: on the % scale 0 is the no-effect control and ±100 the full control effect; nearly all actives have a fitted effect of over 60% in size
Target sequence (Q9Y468 whole entry, looked up): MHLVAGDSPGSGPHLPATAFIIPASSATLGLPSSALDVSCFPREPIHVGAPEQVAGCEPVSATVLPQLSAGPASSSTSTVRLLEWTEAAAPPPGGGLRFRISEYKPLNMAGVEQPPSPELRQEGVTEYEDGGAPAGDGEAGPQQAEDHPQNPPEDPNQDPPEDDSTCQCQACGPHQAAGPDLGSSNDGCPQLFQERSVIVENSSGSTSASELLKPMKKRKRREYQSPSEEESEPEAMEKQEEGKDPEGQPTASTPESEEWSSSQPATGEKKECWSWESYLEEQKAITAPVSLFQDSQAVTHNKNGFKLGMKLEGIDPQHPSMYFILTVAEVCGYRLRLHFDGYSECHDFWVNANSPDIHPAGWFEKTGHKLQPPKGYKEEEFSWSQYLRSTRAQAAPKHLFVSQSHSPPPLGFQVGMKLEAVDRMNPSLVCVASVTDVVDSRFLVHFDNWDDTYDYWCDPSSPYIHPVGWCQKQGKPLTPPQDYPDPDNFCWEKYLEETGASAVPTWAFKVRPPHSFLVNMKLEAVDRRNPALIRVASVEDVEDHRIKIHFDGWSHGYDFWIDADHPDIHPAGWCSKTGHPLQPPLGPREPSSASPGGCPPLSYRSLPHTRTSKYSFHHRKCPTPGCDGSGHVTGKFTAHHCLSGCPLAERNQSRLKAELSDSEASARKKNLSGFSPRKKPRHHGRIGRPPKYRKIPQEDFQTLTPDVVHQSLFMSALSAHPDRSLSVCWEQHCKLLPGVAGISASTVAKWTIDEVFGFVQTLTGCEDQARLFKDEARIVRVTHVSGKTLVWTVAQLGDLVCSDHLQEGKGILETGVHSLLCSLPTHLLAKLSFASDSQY
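L3MBTL1 50 nM + b-AHA-H3(1-15)K9me1 75 nM, 30 min RT; compound added, 30 min RT; streptavidin donor/Ni-chelate acceptor beads 10 ug/mL each final, 30 min RT dark; AlphaScreen read.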
JMJD2A Tudor: JMJD2A Tudor domain (human) inhibition; AlphaScreen JMJD2A-Tudor / H3K4me3 peptide binding; Potency, µM (series often up to 114 µM), inactives show top-dose activity change, negative = inhibition, actives largely listed as inhibitors; 4.4% of 390,000 active; further: on the % scale 0 is the no-effect control and ±100 the full control effect; nearly all actives have a fitted effect of over 50% in size
* marks the source's active call; other numbers are inactive results; ? = inconclusive; . = no result given; [ ] = another dose, or the depositor's remark. The call rests on the fitted dose curve; in most records, active means well fitted inhibition curve with a large enough effect; inconclusive means small, poorly fitted or top-dose-only effect; inactive means no such curve, though single readings can be large or run the other way. Potency means the concentration at half of the fitted maximal effect.

SMILES | G9a block | BAZ2B block | HP1b chromo inh | L3MBTL1 block | JMJD2A Tudor
O=C(NN=C(c1ccccc1)c1ccccn1)c1ccccc1 | . | . | 10.6% | -15.2% | ?
C#CCOCCOCCOCCNc1nc(N2CCOCC2)nc(N2CCN(C(=O)[C@H]([C@@H](C)CC)n3cc([C@@H](N)CO)nn3)CC2)n1 | ? | -26.8% | ? | -5.7% | -26.2%
Cc1ccccc1N/C(=C(/C(Cl)=C(Cl)Cl)[N+](=O)[O-])n1nnc2ccccc21 | 10µM* | 50.1µM* | -5.5% | . | ?
CC(C)(C)OC(=O)N1CCC(c2cc(=O)n3[nH]cc(C(=O)NC4CCCC4)c3n2)CC1 | 56.2µM* | -1.0% | 40.6% | . | -16.6%
O=C(N/C=C/c1ccco1)Nc1cccc(Cl)c1 | 50.1µM* | ? | 5.8% | -15.1% | ?
COc1ccc(CCC(=O)NNC(=S)Nc2cccc(C(C)=O)c2)cc1 | 39.8µM* | -2.4% | -4.4% | 5.8% | -18.2%
CNC(=O)c1nc(C)n(-c2ccc(Cl)cc2Cl)n1 | 4.0% | -5.1% | -11.2% | -6.7% | 10µM*
CC(=O)c1ccc(NC(=O)Cc2cccs2)cc1 | ? | 50.1µM* | -16.2% | -25.7% | ?
CCOC(=O)c1cc(-c2ccccc2)n(CCC(=O)Nc2ccc(OC)c(Cl)c2)c1C | -25.1%[59 µM] | -4.2% | 21.6% | . | -34.3%
O=C(O)CN1C(=O)/C(=C\c2cc(Br)ccc2OCc2ccc(Cl)cc2)SC1=S | 14.1µM* | 50.1µM* | 11.1% | . | 56.2µM*
CCc1ccc(C(=O)NNc2ccc(S(N)(=O)=O)cc2)cc1 | 22.4µM* | -0.4% | 16.5% | . | -7.3%
S=c1[nH]nc(-c2ccncc2)n1/N=C/c1ccccc1 | 1.26µM* | -6.7% | 10.7% | 0.8% | 7.94µM*
CCc1ccc(C(=O)NNc2ccc(F)cc2)cc1 | . | ? | -21.9% | 8.4% | -22.3%
O=C(OCC(=O)N1CCN(c2ccccc2)CC1)c1ccc[n+]([O-])c1 | ? | -16.2% | 44.2% | 27.9%[11.4 µM] | 3.3%[57.1 µM]
Nc1nnc(CC(=O)N/N=C\c2cc([N+](=O)[O-])ccc2O)s1 | ? | 28.2µM* | 29.0% | ? | ?
C/C(=N\NC(=O)C1=NNC(=O)C1C)c1cccs1 (stereo unspecified) | 44.7µM* | ? | 26.9% | 16.0% | -2.3%[11.4 µM]
CC1(C)CC(=O)C/C(=N/Nc2nc3ccccc3s2)C1 | 50.1µM* | ? | 14.4% | -19.8% | ?
Fc1ccc(-c2cn3cc(Cc4ccccc4Cl)sc3n2)cc1 | 0.4%[59 µM] | -6.8% | 36.4% | . | -3.8%
COc1ccc(NC(=O)Nc2cccc(OCc3cc(=O)n4cccc(C)c4n3)c2)c(OC)c1 | ? | -0.8% | 26.1%[57 µM] | . | -13.6%
O=C(NCc1cccnc1)/C(=C/c1ccc(-c2ccc(Cl)cc2)o1)S(=O)(=O)c1ccccc1 | -0.4%[59 µM] | ? | -8.9% | -9.2% | ?
CC(Sc1ncn[nH]1)C(=O)Nc1ccc(Cl)cn1 (stereo unspecified) | ? | -13.8% | 19.3% | -3.4% | 0.7%
O=[N+]([O-])c1cnccc1Nc1cccc(F)c1 | 7.08µM* | ? | 2.7% | -1.8% | -30.0%
COc1cccc(-n2c(COc3ccccc3C)nnc2SCC(=O)O)c1 | 44.7µM* | -5.0% | 23.7% | 0.1% | -11.9%
O=c1c(N2CCOCC2)coc2ccccc12 | 3.55µM* | -11.9% | 90.5% | -1.3% | -9.7%
COc1ccc(C2c3c(oc4cc(C)cc(C)c4c3=O)C(=O)N2Cc2ccco2)cc1OC (stereo unspecified) | 0.6%[59 µM] | 1.5% | 32.7% | . | -2.2%
SMILES | G9a block | BAZ2B block | HP1b chromo inh | L3MBTL1 block | JMJD2A Tudor
CCOC(=O)c1sc(NC(=O)OC)c(C(=O)OC)c1C | 3.2% | 2.4% | 27.0% | 14.2% | -7.4%
COc1cccc(CNCc2ccco2)c1O | . | 34.7% | ? | 25.4% | 17.8µM*
CCc1nnc(SCc2ccc(OC)cc2)c2cc3sc(C)cc3n12 | -18.8%[59 µM] | -12.3% | 41.2% | . | -8.8%
Cc1nc(C(=O)N(C)C)nn1-c1ccc(Cl)cc1Cl | -36.1% | 8.2% | 3.4% | 11.6% | -12.6%
NC(=S)N/N=C/c1ccc(-c2cc(Cl)cc(Cl)c2)o1 | 12.6µM* | -33.4% | 9.1% | . | -34.7%
O=C1/C(=C/c2cccc(O)c2)SC(=S)N1CC1CCCO1 (stereo unspecified) | -4.9%[12.7 µM] | -4.9% | 21.4%[57 µM] | -7.8% | -26.9%
CC1(C)C(Cl)C(=O)C(C(=O)c2ccccc2)C(=O)C1Cl (stereo unspecified) | . | -3.7% | 23.8% | 1.4% | -7.5%
Cc1ccc(NC(=O)CSc2nc3ccccc3nc2Cc2ccccc2)c(C)c1 | -1.7%[59 µM] | 0.3% | 20.8%[57 µM] | . | -11.4%
COCCCNc1nc2nonc2nc1N1CCN(C2CCCC2)CC1 | -21.6% | -27.7% | 29.4% | 5.7% | -2.1%
CC(=O)Nc1ccc(NC(=O)c2ccc(CN3CCc4ccccc4C3)cc2)cc1 | 12.1% | -22.8% | 8.5% | -0.4% | -8.4%
COC(C(=O)Nc1ccc(Cl)cc1C)c1ccccc1 (stereo unspecified) | 8.91µM* | -8.6% | 29.2% | 4.0% | -14.5%[57.1 µM]
Cc1ccc(C(=O)c2nc3c(n2O)CCCC3)cc1 | ? | 4.6% | -2.1% | . | 35.5µM*
CNC(=O)C1CCC(Cn2c(=O)c3sccc3n(CC(=O)N3CCCC(C)C3)c2=O)CC1 (stereo unspecified) | 14.1%[59 µM] | -10.8% | 23.7% | . | -9.3%
CCOC(=O)c1nc2sc3c(c2c(=O)[nH]1)CCCC3 | 26.8%[59 µM] | 10.3% | 41.7% | -3.6% | -10.2%
C/C(=N\NC(=S)Nc1cccc(C)c1)c1cccc(N)c1 | ? | ? | ? | -1.9% | ?
O=C(O)CCCN1C(=O)/C(=C\C(Cl)=C\c2ccccc2)SC1=S | 14.1µM* | 50.1µM* | ? | . | 50.1µM*
CCc1ccc2nc(N3CCC(C(=O)NCCC(C)C)CC3)sc2c1 | 14.1µM* | -2.3% | 19.4% | . | -13.3%
CC1CCc2[nH]nc(C(=O)O)c2C1 (stereo unspecified) | 28.2µM* | ? | 12.6% | 1.1% | 31.6µM*
COc1cc(C(=O)Nc2ccc3nc(SCc4ccccc4)sc3c2)cc(OC)c1OC | -6.1%[59 µM] | -0.4% | 30.1% | . | -20.5%
COc1cccc(-c2nn[nH]n2)c1O | 3.55µM* | 56.2µM* | 26.6% | 7.6% | ?
